According to PubChem BioAssay AID2315 (National Center for Advancing Translational Sciences (NCATS), 2010):
About 27,000 (9.3%) of roughly 290,000 compounds were called active. Cut-off read from the data, not from the text of the source: active = inhibition mostly above about 28% (no sharp cut-off); inactive = mostly below about 43%. What follows is part of a selection rich in actives, with near analogues and random picks from the rest.

Test: A qHTS for Small Molecule Inhibitors of Shiga Toxin; note: 0% is about no effect
Conditions: Vero cells, Shiga toxin protein synthesis inhibition reporter; at 38.7 µM, hits give high values

Structure (SMILES)	inhibition
Cc1ccc(C(C[N+](=O)[O-])c2c(C)cc3ccccn23)cc1 (centres undefined)	6.95% (inactive)
CCN(CC)CCCNC(=O)c1cc(-c2cccc(Cl)c2)on1	-7.26% (inactive)
CC1CCC(NS(=O)(=O)c2ccc3c(c2)CC(=O)N3)CC1 (centres undefined)	-4.99% (inactive)
FC(F)(F)c1ccnc(Oc2ccc(C3=NCCS3)cc2)c1	64.7% (active)
NC(=O)CCN1CCN(S(=O)(=O)/C=C/c2ccccc2)CC1	3.87% (inactive)
O=C(COC(=O)c1ccc(O)cc1)Nc1nccs1	28% (inactive)
O=C(CCN1CCN(C/C=C/c2ccccc2)CC1)Nc1ccccc1Cl	2.18% (inactive)
O=C(CSc1nnc(-c2cccnc2)n1CCc1ccccc1)NCc1ccccc1	9.64% (inactive)
O=C(CN1CCCCCC1)Nc1ccc(S(=O)(=O)N2CCCCC2)cc1	-3.01% (inactive)
Oc1ccc2nc(Cc3ccccc3)[nH]c2c1	54.8% (inactive)
Cc1cccc(-n2cnc(C(=O)Nc3cccnc3)c2)n1	101% (active)
O=C(Nc1cccc(-c2nc3ncccc3o2)c1)c1ccco1	1.9% (inactive)
Cc1nn(-c2ccccc2)c(Cl)c1/C=N/NC(=O)c1nn(C)cc1[N+](=O)[O-]	31.8% (inactive)
COc1ccc(/C=N/NC(=O)c2ccccc2)cc1OS(=O)(=O)c1ccccc1	59.1% (active)
O=C1CCC([N+](=O)[O-])C(c2ccccc2Br)N1 (centres undefined)	4.29% (inactive)
O=C(CCCO)N/N=C/c1cc(Br)ccc1O	13.6% (inactive)
Cc1noc(NS(=O)(=O)c2ccc(N/C=C/C(=O)c3ccccc3)cc2)c1C	71.6% (active)
Cc1ccc(OC(=O)c2c(C)nn(-c3ccccc3)c2C)cc1	66.5% (active)
Cc1cnc(C(=O)Oc2cccc(Cl)c2Cl)cn1	-6.08% (inactive)
CN(C)CCN(C(=O)C1CCCCC1)c1nc2cc3c(cc2s1)OCO3	-7.68% (inactive)
COc1cc(C(C(=O)NC2CCCC2)N(C(=O)c2ccco2)c2ccccc2C(C)=O)cc(OC)c1OC (centres undefined)	-3.47% (inactive)
CCCn1c(C2CCCN2c2nc(-c3ccc(C)cc3)cs2)nc2cc(Cl)c(N3CCCCC3)cc21 (centres undefined)	26.1% (inactive)

Structure (SMILES)	inhibition
N/C(=N\OC(=O)CCc1ccccc1)c1ccc(Cl)cc1	61% (active)
Cc1nc(C)c(-c2nnc(-c3cccc(S(=O)(=O)N(C)C)c3)o2)cc1C(=O)NN	3.74% (inactive)
O=C(CSc1cccc[n+]1[O-])c1ccc(-c2ccccc2)cc1	142% (active)
CCOC(=O)C(C)n1cnc2scc(-c3ccc(C)c(C)c3)c2c1=O (centres undefined)	2.19% (inactive)
CCc1ccccc1NC(=O)c1ccc2c(c1)CCN2S(C)(=O)=O	21.4% (inactive)
Cc1ccc(NC(=S)N/N=C2/CCCc3c(C)cc(C)cc32)cc1	-4.99% (inactive)
CCOc1c(CNCc2ccc(C(=O)O)cc2)cccc1OC	11.6% (inactive)
CCOC(=O)c1sc(NC(=O)CSc2nc(O)c(Cc3ccccc3)c(=O)[nH]2)nc1C	107% (inactive)
COc1c(Cl)cc(C(=O)Nc2ccc(Cl)cn2)cc1Cl	8.12% (inactive)
CCC(C)NC(=O)CSC1=Nc2ccccc2C2=NC(CCC(=O)NCc3ccco3)C(=O)N12 (centres undefined)	-9.08% (inactive)
Brc1ccc(-c2noc(-c3ccccc3)n2)o1	139% (active)
NC(=O)COc1ccccc1C(=O)NC12CC3CC(CC(C3)C1)C2	-4.22% (inactive)
COc1ccc2c(C)c(CCC(=O)NC3CC3)c(=O)oc2c1C	12.7% (inactive)
Cc1ccc(C)c(N2CCN(C(=O)Cn3ncn4cccc4c3=O)CC2)c1	-2.82% (inactive)
CN1CCN(/N=C/c2ccc(C#N)cc2)CC1	81.4% (inactive)
COc1ccc(C2CC(c3ccccc3)=NN2C(=O)CSc2nccc(=O)[nH]2)cc1 (centres undefined)	50.8% (active)
O=C1CSC(=S)N1/N=C/c1ccc(O)c([N+](=O)[O-])c1	34.5% (inactive)
CCCc1c(C(=O)Nc2ccc(F)cc2)cnn1-c1ccccc1	58.3% (active)
S=C(NCCCc1ccccc1)Nc1ccc(Br)cc1	0.943% (inactive)
Cc1cc(O)ccc1-c1cnc2ccccc2n1	99.9% (active)
O=C(NCc1ccncc1)C1CCN(C(=O)c2cccc(Cl)c2)CC1	4.24% (inactive)
CCOC(=O)c1ccccc1NC(=O)CC1Nc2ccccc2NC1=O (centres undefined)	-1.95% (inactive)

Structure (SMILES)	inhibition
CCOc1ccc(S(=O)(=O)Nc2ccc(OC)nc2)cc1	33.9% (inactive)
COc1cc(NC(=O)C2=CC(c3ccc(C)cc3)=NS(=O)(=O)N2C)cc(OC)c1OC	7.86% (inactive)
O=C(c1cccc(S(=O)(=O)Nc2ccccc2Cl)c1)N1CCN(C(=O)c2ccco2)CC1	10.9% (inactive)
CCCc1nnc(SCC(=O)Nc2ccc(C(=O)OCC)cc2)o1	32.8% (inactive)
CCC(Cc1ccccc1)NS(=O)(=O)c1ccc2c(c1)NC(=O)CS2 (centres undefined)	1.38% (inactive)
O=C(CCNC(=O)C1CCN(S(=O)(=O)c2ccccc2)CC1)NC1CC1	-1.38% (inactive)
O=C(CCC1CCCC1)N=C1SC2CS(=O)(=O)CC2N1Cc1ccccc1 (centres undefined)	14.2% (inactive)
N[C@@H](Cc1ccccc1)C(=O)N1CCC(C(=O)NCC(=O)Nc2ccc(F)cc2)CC1	9.91% (inactive)
Cc1ccccc1CSc1nnc(-c2cccnc2)n1N	47.7% (active)
COc1ccc(-n2nc(C(=O)NCC(=O)N3CCN(c4ccccc4OC)CC3)c3ccccc3c2=O)c(OC)c1	73.3% (active)
CC(Sc1cccc[n+]1[O-])C(=O)Nc1cccc(S(=O)(=O)N2CCOCC2)c1 (centres undefined)	-6.74% (inactive)
COc1cccc(OCc2cc(C(=O)N3CCN(C(=O)c4ccco4)CC3)no2)c1	64.7% (active)
O=C(Nc1ccc(C2CC2(Cl)Cl)cc1)c1cccc([N+](=O)[O-])c1 (centres undefined)	76.3% (active)
CCn1c(SCc2cccc(C(=O)O)c2)nnc1-c1ccc(Cl)cc1	7.08% (inactive)
COc1ccccc1N1CCN(C(=O)c2c(-c3c(Cl)cccc3Cl)noc2C)CC1	-7.02% (inactive)
CCOC(=O)C1CCCN(S(=O)(=O)c2ccc(-n3cnnn3)c(C)c2)C1 (centres undefined)	-3% (inactive)
O=C(NCc1ccco1)c1cc2sccc2n1Cc1ccc(F)cc1	59.6% (inactive)
CN(C)S(=O)(=O)c1ccc(N/C=C(\[N+](=O)[O-])S(=O)(=O)c2ccccc2)cc1	-2.26% (inactive)
O=C(Nc1ccccc1N1CCN(C(=O)c2ccccc2)CC1)c1ccco1	9.04% (inactive)
O=C1NC(c2cccc(Cl)c2)Nc2ccccc21 (centres undefined)	18.4% (inactive)
